Source: PubChem BioAssay
An excerpt weighted towards active compounds, which were near 0.97% of everything screened.
PI4K2A inh: qHTS for small molecular inhibitors of PI4K2A; Phosphatidylinositol 4-kinase type 2-alpha (Homo sapiens), Q9BTU6; purified PI4K2A, ADP-Glo luminescence, 1 h; stronger effect = lower value; activity change, negative = inhibition, % at 76.9 µM; 420,000 compounds, 0.13% hits; AID 1346378, 2018; in the data active = activity change below about -50%; inconclusive = mostly about -30% to -49%
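In this quantitative HTS, ADP production by PI4K2A was quantified luminescently after 1 h at ambient temperature; 100 microM adenosine served as plate-quality control.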
CCT chaperon mod: High-Throughput Screening for Modulators of Cytosolic Chaperonin Activity; purified chaperonin ATPase assay, HTRF ADP detection, 30 min; activity change, % (no concentration beside the values), hits read low; 360,000 compounds, 0.3% hits; in the data active = activity change below about -30%
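TRiC (40 or 20 nM final, by batch activity) in 30 mM Tris pH 7.4, 100 mM KCl, 5 mM MgCl2, 1 mM DTT was treated with compound at 76 uM single dose, then 10 uM ATP, 30 min at 37 °C. ADP was read by HTRF Transcreener.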
CtBP-E1A blk: qHTS Assay for Inhibitors of the CtBP/E1A Interaction; activity change, % (test concentration not listed); 340,000 compounds, 0.49% hits; AID 651724, 2012; CtBP / adenovirus E1A interaction (AlphaScreen); AlphaScreen GST-E1A/His-CtBP binding, 1536-well; stronger effect = lower value
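GST-E1A and His-tagged CtBP (125 nM each as 5X stock) were preincubated with pin-transferred compound for 2 h at 37 °C in the dark, then glutathione donor and nickel acceptor beads were added for 1 h before AlphaScreen reading.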
Eya2 phos inh: qHTS Assay for Inhibitors of the Phosphatase Activity of Eya2; Protein phosphatase EYA2 (Homo sapiens), O00167; recombinant Eya2, OMFP fluorescence dephosphorylation (OMFP is methylfluorescein phosphate); Potency, µM (series often up to 76.9 µM), actives largely listed as inhibitors; 330,000 compounds, 0.006% hits; AID 488837, 2010; active = well fitted inhibition curve with a large enough effect; inconclusive = small, poorly fitted or top-dose-only effect, or effect the other way
Target sequence (O00167 whole entry, looked up): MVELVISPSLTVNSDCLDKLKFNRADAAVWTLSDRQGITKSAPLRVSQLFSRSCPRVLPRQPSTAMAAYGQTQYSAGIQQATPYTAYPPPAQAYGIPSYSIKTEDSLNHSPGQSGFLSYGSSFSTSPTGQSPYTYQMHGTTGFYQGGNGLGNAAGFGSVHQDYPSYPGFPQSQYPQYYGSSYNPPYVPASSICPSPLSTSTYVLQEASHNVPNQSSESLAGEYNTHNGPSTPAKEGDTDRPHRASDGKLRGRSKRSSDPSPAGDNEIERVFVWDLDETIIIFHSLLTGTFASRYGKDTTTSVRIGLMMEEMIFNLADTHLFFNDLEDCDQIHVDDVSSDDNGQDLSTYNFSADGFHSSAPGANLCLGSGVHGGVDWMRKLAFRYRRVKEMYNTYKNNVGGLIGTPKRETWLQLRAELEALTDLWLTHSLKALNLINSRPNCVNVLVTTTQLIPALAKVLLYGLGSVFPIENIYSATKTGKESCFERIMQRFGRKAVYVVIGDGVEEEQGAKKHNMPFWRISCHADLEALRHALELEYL
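Eya2 (0.2 uM) preincubated 10 min at ambient with compound, then OMFP substrate added at 50 uM; 10 min reaction in 50 mM HEPES pH 7.5, 50 mM NaCl, 5 uM MgCl2, 0.05% BSA, 1 mM DTT. Fluorescence read at Ex 485/Em 525 nm.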
Six1-Eya2 blk: qHTS Assay for Inhibitors of the Six1/Eya2 Interaction | AlphaScreen GST-Six1/His-Eya2 binding, biochemical; stronger effect = lower value | Homeobox protein SIX1 (Homo sapiens) + Protein phosphatase EYA2 (Homo sapiens), … | activity change, % (concentration not given with the values) | 360,000 compounds, 0.56% hits
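Six1/Eya2 binding was read as AlphaScreen signal after compounds were pinned into GST-Six1 plus His-tagged Eya2 (5X stock 250/500 nM) in pH 8.0 Tris/NaCl/TCEP buffer, beads added, then incubated 1 h, 37 C, dark.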
Hits are given with their value; – = inactive; ? = inconclusive; · = no result shown. Rule as the data show it, unless noted: active = activity change below about -65%; inconclusive = mostly about -30% to -63%; inactive = weaker than that.

SMILES	PI4K2A inh	CCT chaperon mod	CtBP-E1A blk	Eya2 phos inh	Six1-Eya2 blk
COc1ccc(OC)c(NC(=O)CSc2ncnc3sc(C)cc23)c1	–	–	-73	·	?
Cc1csc(NC(=O)c2ccc(C)c([N+](=O)[O-])c2)n1	–	–	–	–	–
NC(=O)c1ccc(-n2nnnc2SCc2ccccc2)cc1	–	–	–	–	–
CN(C)c1ccc(-c2[nH][nH]c(=O)c2NC(=O)c2ccccn2)cc1	-63.6	-35.5	?	·	–
CCN(CC)c1ccc2nc3c4ccccc4c(=O)cc-3oc2c1	–	-48	–	–	–
COC(=O)c1ccccc1NC(=O)CN1C(=O)COc2ccccc21	–	·	·	·	·
C#Cc1ccc([C@H]2C=C(C(=O)NCc3nc4ccccc4[nH]3)O[C@@H](OCc3ccc(CO)cc3)C2)cc1	–	–	–	·	–
O=C1/C(=C/c2ccco2)SC(=S)N1c1cccnc1	–	–	–	–	-70.7
CCOC(=O)/C(=N\Nc1ncnc2ccccc12)c1ccc(OC)cc1	–	–	–	–	–
C=CCn1c(COc2ccccc2)nnc1SCC(=O)N/N=C/c1ccc(C)cc1	–	–	–	–	–
Cc1ccc(OCC(=O)Nc2nc(-c3ccccn3)cs2)c(C)c1	–	–	?	–	?
Cc1ccc(-c2nnn(CC(=O)N(CCN3CCOCC3)C(C(=O)NC(C)(C)C)c3ccco3)n2)cc1 (configuration not stated)	–	-63	–	–	–
Cc1cc(C)c(S(=O)(=O)N2CCOC2CNC(=O)C(=O)NCCCn2ccnc2)c(C)c1 (configuration not stated)	–	–	?	–	-70
O=c1c(Cl)c(N2CCCCC2)cnn1-c1nc2ccccc2[nH]1	–	–	–	–	–
C/C(=N\NC(=O)c1nnn(-c2nonc2N)c1CN(C)c1ccccc1)c1ccccn1	–	–	·	–	-91
CCCCC(=O)NC(c1ccc(OC)cc1)c1ccc2cccnc2c1O (configuration not stated)	–	–	–	·	–
CSC1=NSC2=NC(=O)/C(=C/c3coc4ccccc4c3=O)C(=N)N12	–	–	–	?	–
COc1ccc(C(NC(=O)C(C)C)c2ccc3cccnc3c2O)cc1 (configuration not stated)	–	–	-93	–	-89
O=C(Nc1nc(-c2ccccn2)cs1)c1cc(Cl)ccc1[N+](=O)[O-]	–	–	?	–	-91
COc1cc(/C=N/NC(=O)c2cncc(Br)c2)cc([N+](=O)[O-])c1O	–	–	-96.0	?	-91.3
CC(=NNc1nc2ccccc2o1)c1ncccn1	–	–	–	·	-90
O=C(O)c1ccc(N=Nc2c(O)[nH]c3ccccc23)cc1	-62.1	–	–	–	–
NC(=O)Cn1c(O)c(N=NC(=O)CNC(=O)/C=C/c2ccccc2)c2ccccc21	–	-73.3	–	–	–
CCN(CC)c1ccc(/C=N/NC(=O)c2ccco2)cc1	–	–	–	–	–
O=C(Nc1cccc([N+](=O)[O-])c1)Nc1cccc([N+](=O)[O-])c1	–	–	–	–	–
SMILES	PI4K2A inh	CCT chaperon mod	CtBP-E1A blk	Eya2 phos inh	Six1-Eya2 blk
Cc1ccc(S(=O)(=O)NC(=O)NC2CCCCCCC2)cc1	–	·	·	·	·
COc1cc(/C=N/N(CCO)C2=NS(=O)(=O)c3ccccc32)cc(OC)c1OC	–	–	-90	–	-66
C=CCOc1c(Br)cc(CNc2ccc3[nH]c(=O)[nH]c3c2)cc1OCC	–	–	–	–	?
Cc1ccc(C2OCC3(CO2)COC(c2ccc(C)cc2)OC3)cc1 (configuration not stated)	–	–	–	–	–
COc1cc(COC(=O)c2cnc(C)cn2)c(OC)cc1Br	–	-52	–	–	–
CCCSS/C(CCO)=C(\C)N(C=O)Cc1cnc(C)nc1N	–	·	·	·	·
Cc1ccc(SC2=C(N(C)C)C(=O)c3ccccc3C2=O)cc1	–	–	-86.2	·	-84.2
O=C(Cn1c(=O)n(-c2ccc(Cl)cc2)c(=O)c2sc3ccccc3c21)NC1CCCCC1	–	·	·	·	·
COc1cc(NC(=O)Nc2cccc([N+](=O)[O-])c2)cc(OC)c1	–	-53	–	–	–
COC(=O)[C@H]1C[C@@H]1[C@H](N)c1ccccc1	–	-49.4	–	–	–
CCN(CC)c1ccc(NS(=O)(=O)c2ccc3c(c2)CCCN3C(C)=O)c(C)c1	–	·	·	·	·
COc1ccc2nc(NN=C(C)c3ccccn3)cc(C)c2c1	–	–	?	·	-89
Cc1ccc(Cl)cc1NC(=O)C1CCCN(S(=O)(=O)c2cccc3cccnc23)C1 (configuration not stated)	–	·	·	·	·
COc1ccccc1CNC(=O)C1CCN(S(=O)(=O)c2ccc3nc4c(c(C(=O)O)c3c2)CCCC4)CC1	–	–	?	–	?
Cc1cc(O)c(-c2cc(C(=O)Nc3ccc(S(=O)(=O)N4CCOCC4)cc3)[nH]n2)cc1C	–	–	-71.8	–	?
CC(=NNc1nc2ccccc2o1)c1cc2ccccc2cn1	–	–	-66	·	-93
O=C1C(=O)c2ccccc2C(O)=C1c1ccccc1F	–	–	–	–	–
COCCCNc1nc2c(-c3cccc(Br)c3)nnn2c2ccccc12	–	·	·	·	·
NC(c1ccccc1)c1csc(Nc2ccccn2)n1 (configuration not stated)	–	–	-90	·	-89
Cc1ccc(N2CCN(C(=O)c3cn(C)c4ccc(S(=O)(=O)N5CCCC5)cc4c3=O)CC2C)cc1 (configuration not stated)	–	·	·	·	·
Cc1nc(Cl)cc(N/N=C/c2ccc(O)cc2O)n1	–	–	-80.7	–	-66.7
Cc1ccc(Cl)cc1N1CCN(CCCNC(=O)c2nnc(Cc3cccc(Cl)c3)o2)CC1	–	·	·	·	·
COc1cccc(NC(=O)CCc2c(C)nc3nc(CNC(=O)c4cccc(F)c4)nn3c2C)c1	–	–	-76	–	?
CCCC(=O)NC(c1ccccc1Cl)c1ccc2cccnc2c1O (configuration not stated)	–	–	?	–	-85
COc1ccc(C)cc1NC(=S)N1CC(C)OC(C)C1 (configuration not stated)	–	-48	–	–	–
N#C/C(=C\c1coc2ccccc2c1=O)C(N)=S	–	–	–	–	–
CCCCCCc1c(C)c2c(cc(C)c3c(C)coc32)oc1=O	–	·	·	·	·
Cc1cc(C)nc(Nc2nc3ccccc3o2)n1	–	–	–	–	–
